Experimental data published in PubChem BioAssay (NCI).
This is part of a sample that, as a whole, favours compounds with a hit. Of some 83,000 tested, about 20% had one in any assay.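 Negative percent growth values reflect cell death: -40 means 40% of the cells present at the start died, and -100 means all died.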 A number with no mark means an inactive call. The source made the active and inactive calls. Rule for the calls: active = growth percent below 10; inactive = the rest.

These compounds were tested on HL-60(TB) leukemia (assay: NCI-60 one-dose screen, 48 h (100 = growth as untreated, 0 = no growth, -100 = all killed)). Settings: 10 µM unless noted.

Row | Structure (SMILES) | growth
1 | Cc1cc(C(=C2C=CC(=Nc3ccccc3)C=C2)c2ccc(Nc3ccccc3)cc2)ccc1N | 5.66% (active)
2 | Cc1ccc(C(=O)c2ccc(CC(=O)N/N=C/c3cccc(O)c3O)n2C)cc1 | 4.13% (active)
3 | CNc1nc(NC2CCCC2)nc(Sc2ccc(OC)cc2)n1 | 2% [100 µM] (active)
4 | COc1cc(NC(C)CCCN)c2nc(C)ccc2c1OC (stereo not given) | -12.2% (active)
5 | Nc1ccccc1SC1CC(=O)N(c2ccc(Cl)c(Cl)c2)C1=O (stereo not given) | 139%
6 | CN1CCN(Cc2ccc(NC(=O)c3cncc(C#Cc4cnc(N)c5ncccc45)c3)cc2Cl)CC1 | 21.5%
7 | O=C1c2cccc3c(-c4ccc5c(c4)ncn5C4CCCCC4)ccc(c23)C(=O)N1CCO | 103%
8 | COc1cc(NC(=O)SC2=NCCS2)cc(OC)c1 | 90.5%
9 | O=C(O)c1cccc2oc(-c3ccccc3O)nc12 | 49.8%
10 | COc1ccc(OCC(=O)Nc2ccc(-c3nc4ccccc4s3)cc2C)cc1 | 48.2%
11 | N#CC1=C(N)Oc2c(sc3c(Br)cccc23)C1c1ccccn1 (stereo not given) | 7.5% (active)
12 | CCOC(=O)c1csc(NC(=O)COc2cccc(/C=C3\Oc4cc(OC)ccc4C3=O)c2)n1 | 61.3%
13 | C=CCNC(=S)NN | 119%
14 | C#CCOc1c(OC)cc(C(=O)/C(C)=C/c2cccc(N=[N+]=[N-])c2)cc1OC | 1.17% (active)
15 | COc1ccc(OC)c(/C=C2\Oc3cc(O)ccc3C2=O)c1 | 95.7%
16 | Nc1c(C(=O)c2ccccc2)nnc2ncnn12 | 105%
17 | COc1ccc(Nc2cc(C)nc(N3CCN(c4ccnc5cc(Cl)ccc45)CC3)n2)cc1 | 2.43% (active)
18 | COc1ccc(/C=C/C(=O)CCC(=O)O)cc1OC | 96.7%
19 | Nc1ccc(-c2nc3ccc4[nH]ncc4c3c3c2CCCC3)cc1F | 8.91% (active)
20 | CCCCCCCCCCCCNC(=S)N/N=C/c1ccccc1O | 49.1%

Row | Structure (SMILES) | growth
21 | COc1ccc(-c2nnc(N3CCN(C(=O)CN4CCN(c5ccccc5)CC4)CC3)nc2-c2ccc(OC)cc2)cc1 | -58.6% (active)
22 | CCN(CC)CCC(=O)Nc1ccc(Cn2nnc3c2C(=O)c2nnn(Cc4ccc(NC(=O)CCN(CC)CC)cc4)c2C3=O)cc1 | -36.4% (active)
23 | CC(=O)N1c2ccccc2NC2=C(C(=O)NC2(C)C)C1c1ccco1 (stereo not given) | 65.1%
24 | O=C(Nc1ccc(F)cc1)c1c(NC(=O)C(F)(F)F)sc2c1CCCCC2 | 17.1%
25 | COc1ccc(S(=O)(=O)NCCCNc2nccc(-c3c(-c4ccc(F)cc4)nc4sccn34)n2)cc1 | 70.4%
26 | Nc1nc2ccccc2c2c(=O)c3ccc(Cl)cc3sc12 | 92.1%
27 | COc1ccc2c(c1)OC(N)=C(C#N)C2c1cc(OC)c(OC)c(OC)c1 (stereo not given) | -30.4% (active)
28 | Nc1cccc2cccc(O)c12 | 82.9%
29 | Cc1ccccc1Nc1n[nH]c(Cc2ccccc2)n1 | 66.9%
30 | O=C1NC(=O)/C(=C\c2ccncc2)N1 | 119%
31 | CC1(C)CC(=O)c2c(ccc(C(=O)C[C@H](N)CO)c2N)O1 | 44.8%
32 | COc1cc2cc(Oc3ccc(NC(=O)Nc4cccc(C(F)(F)F)c4)cc3)c(C)nc2cc1OC | -24.8% (active)
33 | O=C(NC1CCCCC1)C(c1cccs1)N(CCc1ccccc1)C(=O)c1ccco1 (stereo not given) | 100%
34 | O=C1Nc2ccc(F)cc2/C1=N/c1nnc(Sc2ccccc2)s1 | 49.6%
35 | CCN(CC)c1ccc(/C=N/NC(=O)CSc2nc3ccccc3c(=O)n2Cc2ccc(S(N)(=O)=O)cc2)c(O)c1 | -19.7% (active)
36 | COc1ccc(C(=O)c2sc3nc4c(cc3c2N)CCCC4)cc1OC | 11.4%
37 | ClC1=C(Cl)C(Cl)=C(Cl)C1=Cc1ccc(Cl)cc1 | -4.27% (active)
38 | CN1C(=O)/C(=C/c2ccc(C(=O)Nc3ncc(Cc4ccccc4Cl)s3)cc2)SC1=S | 73.1%
39 | CCc1ccc(CCC(=O)Nc2ncc(Cc3ccc(Cl)cc3)s2)o1 | -39.6% (active)
40 | COc1ccc(-c2nc(C#N)c(NCC(c3ccco3)N3CCCC3)o2)cc1 (stereo not given) | -14.1% (active)
